Structures can show the parent of a compound that is named as a salt.

This test deals with Haemophilus parainfluenzae. Kind of test: growth AUC normalised to DMSO control (fraction of control); higher = less growth inhibition, active = hit call of the paper. The note with it: 20 µM. In short, it runs like this:
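Hemin and NAD were added to the medium for Haemophilus parainfluenzae. All pathogens, after two anaerobic passages, were inoculated at a starting OD578 of 0.01 into pre-reduced mGAM plates with 20 μM compound and 1% DMSO under breathable seals, and OD578 was read hourly for 24 h in three biological replicates. AUC of each growth curve was obtained with the trapezoidal rule up to the exponential-to-stationary transition and normalised to DMSO controls from the same plate.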
For `CC(=O)/N=c1/sc(S(N)(=O)=O)nn1C` [Methazolamide], the “growth AUC normalised to DMSO control” value is 1 (inactive).

Take `Cc1cccc(Nc2ccncc2S(=O)(=O)NC(=O)NC(C)C)c1` [Torsemide]: the “growth AUC normalised to DMSO control” value was 0.978 (inactive). Then `Cc1ccc(N(CC2=NCCN2)c2cccc(O)c2)cc1` [Phentolamine hydrochloride], with 1.05 (inactive).

In the case of `O=C(O)CCCC[C@@H]1SC[C@@H]2NC(=O)N[C@@H]21` [Biotin], the “growth AUC normalised to DMSO control” value is 1.01 (inactive). `c1coc(CNc2ncnc3[nH]cnc23)c1` [Kinetin]: the “growth AUC normalised to DMSO control” value was 1.01 (inactive). The figure for `CC1=C(CC(=O)O)c2cc(F)ccc2/C1=C\c1ccc([S+](C)[O-])cc1` (configuration not stated) [Sulindac] is 0.942 (inactive); for `CCCCC(=O)O[C@H]1CC[C@H]2[C@@H]3CCc4cc(O)ccc4[C@H]3CC[C@]12C` [Estradiol Valerate] it is 1.06 (inactive); for `CCCOc1ccccc1-c1nc2[nH]nnc2c(=O)[nH]1` [Zaprinast] it is 1.01 (inactive). Then `O=C(O)c1ccccc1Nc1cccc(C(F)(F)F)c1` [Flufenamic acid], with 0.932 (inactive); and `CNC1(C)C2CCC(C2)C1(C)C` (configuration not stated) [Mecamylamine hydrochloride], with 0.988 (inactive).

On to `C#Cc1cccc(Nc2ncnc3cc(OCCOC)c(OCCOC)cc23)c1` [Erlotinib], for which the “growth AUC normalised to DMSO control” value was 1.04 (inactive). The figure for `O=C(c1ccccc1)c1ccc2n1CCC2C(=O)O` (configuration not stated) [Ketorolac tromethamine] is 0.972 (inactive). The figure for `CCCCCCCN(CC)CCCC(O)c1ccc(NS(C)(=O)=O)cc1` (configuration not stated) [Ibutilide fumarate] is 0.938 (inactive); for `CC(C[N+](C)(C)C)OC(N)=O` (configuration not stated) [Bethanechol chloride] it is 1 (inactive); for `CN(C(=O)CN(CCO)CC(=O)N(C)C(C)(C)Cc1ccccc1)C(C)(C)Cc1ccccc1` [Oxethazaine] it is 0.737 (inactive). As to `CN(C)CC/C=C1/c2ccccc2COc2ccc(CC(=O)O)cc21` [Olopatadine hydrochloride], the “growth AUC normalised to DMSO control” value was 0.881 (inactive). The figure for `CNCCCC12CCC(c3ccccc31)c1ccccc12` [Maprotiline hydrochloride] is 0.979 (inactive); for `CS(=O)(=O)OCCCCOS(C)(=O)=O` [Busulfan] it is 1 (inactive). The figure for `O=C(O)c1cc(/N=N/c2ccc(S(=O)(=O)Nc3ccccn3)cc2)ccc1O` [Sulfasalazine] is 1.04 (inactive). Regarding `Cc1onc(-c2c(Cl)cccc2Cl)c1C(=O)N[C@@H]1C(=O)N2[C@@H]1SC(C)(C)[C@@H]2C(=O)O` [Dicloxacillin sodium salt hydrate], the “growth AUC normalised to DMSO control” value is 0.893 (inactive).

On to `CC(C(=O)O)c1ccc(-c2ccccc2)c(F)c1` (configuration not stated) [Flurbiprofen], for which the “growth AUC normalised to DMSO control” value was 0.943 (inactive). Then `CCC[C@@H]1C[C@@H](C(=O)N[C@@H]([C@H]2O[C@H](SC)[C@H](O)[C@@H](O)[C@H]2O)[C@@H](C)O)N(C)C1` [Lincomycin hydrochloride], with 0.828 (active); and `O=C(O)[C@H]1/C(=C/CO)O[C@@H]2CC(=O)N21` [Clavulanate potassium salt], with 1.06 (inactive). Then `CC(C)(C)NCC(O)COc1cccc2c1CCC(=O)N2` (configuration not stated) [Carteolol hydrochloride], with 0.985 (inactive).

As for `COC(=O)[C@H]1[C@H]2C[C@@H]3c4[nH]c5cc(OC)ccc5c4CCN3C[C@H]2C[C@@H](OC(=O)c2cc(OC)c(OC)c(OC)c2)[C@@H]1OC` [Reserpine], the “growth AUC normalised to DMSO control” value was 1.07 (inactive). Then `O=C1C(CC[S+]([O-])c2ccccc2)C(=O)N(c2ccccc2)N1c1ccccc1` (configuration not stated) [Sulfinpyrazone], with 1.02 (inactive); and `Cc1ccc(-c2cc(C(F)(F)F)nn2-c2ccc(S(N)(=O)=O)cc2)cc1` [Celecoxib], with 0.85 (inactive).
